Measurements: paper PMC8384837, “Expanding the binding specificity for RNA recognition by a PUF domain”
Positions count from the first letter of the chain named.

Key:
Assay in all cases: yeast three-hybrid, YBZ-1, SC-Leu-His + 0.5 mM 3-AT, 4 days
Conditions in all cases: tags: N-Gal4 AD-HA kept; label: inside an RPR1-promoter hybrid RNA with tandem MS2 sites; ssRNA
PUM1 PUF domain R4-THP = PUM1 PUF domain R4-THP (Homo sapiens, UniProt Q14671 828-1176, N971T;Q975P)
How it was run: (§1)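 Matching RNA elements and Pumilio-1 PUF domain libraries, randomized at the three base-contacting residues of every repeat, were co-expressed from a centromeric plasmid in strain YBZ-1 (LexA–MS2 coat fusion, HIS3 reporter). The repeat regions were PCR-amplified and Illumina-sequenced from cells grown four days on SC-Leu (input) or SC-Leu-His + 0.5 mM 3-AT (selection). The interaction score is the log change in variant frequency from input to selection. It is computed in log2, with a pseudocount of 1 for absent variants.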

PUM1 PUF domain R6-CFY = target: T1, PUM1 PUF domain R6-CFY (Homo sapiens, UniProt Q14671 828-1176, N1043C;Y1044F;Q1047Y)
T1 sequence: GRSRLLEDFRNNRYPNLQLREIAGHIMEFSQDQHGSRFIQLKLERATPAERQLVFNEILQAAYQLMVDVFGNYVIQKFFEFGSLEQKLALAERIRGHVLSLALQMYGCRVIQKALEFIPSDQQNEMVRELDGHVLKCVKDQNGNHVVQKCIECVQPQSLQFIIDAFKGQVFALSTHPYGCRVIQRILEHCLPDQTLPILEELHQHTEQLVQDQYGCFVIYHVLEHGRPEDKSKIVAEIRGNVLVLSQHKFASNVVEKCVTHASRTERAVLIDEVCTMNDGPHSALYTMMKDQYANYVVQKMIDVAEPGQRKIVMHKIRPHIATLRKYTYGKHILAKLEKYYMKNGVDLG
How it was run: as §1

PUM1 PUF domain R6-AYQ = target: T2, PUM1 PUF domain R6-AYQ (Homo sapiens, UniProt Q14671 828-1176, N1043A)
T2 sequence: T1 sequence with C216A, F217Y, Y220Q
How it was run: as §1

PUM1 PUF domain R5-DFA = PUM1 PUF domain R5-DFA (Homo sapiens, UniProt Q14671 828-1176, C1007D;R1008F;Q1011A)
How it was run: as §1

PUM1 PUF domain R7-RTL = PUM1 PUF domain R7-RTL (Homo sapiens, UniProt Q14671 828-1176, S1079R;N1080T;E1083L)
How it was run: as §1

PUM1 PUF domain R7-RRA = PUM1 PUF domain R7-RRA (Homo sapiens, UniProt Q14671 828-1176, S1079R;N1080R;E1083A)
How it was run: as §1

PUM1 PUF domain R1-CWR = PUM1 PUF domain R1-CWR (Homo sapiens, UniProt Q14671 828-1176, S863C;R864W;Q867R)
How it was run: as §1

PUM1 PUF domain R3-RRR = PUM1 PUF domain R3-RRR (Homo sapiens, UniProt Q14671 828-1176, C935R;Q939R)
How it was run: as §1

PUM1 PUF domain R8-HYP = PUM1 PUF domain R8-HYP (Homo sapiens, UniProt Q14671 828-1176, N1122H;Q1126P)
How it was run: as §1

Sequence of PUM1 PUF domain R8-HYP (Q14671 828-1176 N1122H/Q1126P): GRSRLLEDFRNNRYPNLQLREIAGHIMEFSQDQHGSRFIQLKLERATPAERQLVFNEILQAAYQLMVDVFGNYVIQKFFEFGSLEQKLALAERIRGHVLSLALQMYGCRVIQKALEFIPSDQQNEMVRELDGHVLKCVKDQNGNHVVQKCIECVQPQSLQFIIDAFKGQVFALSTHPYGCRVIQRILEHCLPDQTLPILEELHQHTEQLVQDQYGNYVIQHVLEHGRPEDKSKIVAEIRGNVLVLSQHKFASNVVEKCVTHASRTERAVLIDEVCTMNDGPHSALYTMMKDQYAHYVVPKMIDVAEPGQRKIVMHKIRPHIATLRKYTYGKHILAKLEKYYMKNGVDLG
Sequence of PUM1 PUF domain R3-RRR (Q14671 828-1176 C935R/Q939R): as the sequence (Q14671 828-1176 N1122H/Q1126P) above, with C108R, Q112R, H295N, P299Q counted along it

“GGCUAGAACUAGUGGAUCCCCCGGCGCCCGGCGGCUCGAGCCCGGGUAAGUGUAUAUAGUCUGCAUGCCGCCGGGCGCCAUGCCUGCAGGUCGACUCUAGAAAACAUG” was tested. Which binding signal (PUM1 PUF domain R4-THP) did it give?
The binding signal was 2.79 log2 enrichment (interaction score).

Which results are given for “GGCUAGAACUAGUGGAUCCCCCGGCGCCCGGCGGCUCGAGCCCGGGUAAGUGAAAAUAGUCUGCAUGCCGCCGGGCGCCAUGCCUGCAGGUCGACUCUAGAAAACAUG”?
binding signal (PUM1 PUF domain R6-CFY): 1.54 log2 enrichment (interaction score); binding signal (PUM1 PUF domain R6-AYQ): 4.26 log2 enrichment (interaction score)

With “GGCUAGAACUAGUGGAUCCCCCGGCGCCCGGCGGCUCGAGCCCGGGUAAGUGUAAAUAGUCUGCAUGCCGCCGGGCGCCAUGCCUGCAGGUCGACUCUAGAAAACAUG” as the sequence, how does the binding signal (PUM1 PUF domain R6-CFY) read?
Its binding signal is 2.39 log2 enrichment (interaction score).

And the binding signal (PUM1 PUF domain R5-DFA)?
The binding signal was 4.36 log2 enrichment (interaction score).

Which results are given for “GGCUAGAACUAGUGGAUCCCCCGGCGCCCGGCGGCUCGAGCCCGGGUAAGUUUAAAUAGUCUGCAUGCCGCCGGGCGCCAUGCCUGCAGGUCGACUCUAGAAAACAUG”?
binding signal (PUM1 PUF domain R7-RTL): 3.26 log2 enrichment (interaction score); binding signal (PUM1 PUF domain R7-RRA): 3.23 log2 enrichment (interaction score)

Which binding signal (PUM1 PUF domain R1-CWR) does the source give for “GGCUAGAACUAGUGGAUCCCCCGGCGCCCGGCGGCUCGAGCCCGGGUAAGUGUAAAUCGUCUGCAUGCCGCCGGGCGCCAUGCCUGCAGGUCGACUCUAGAAAACAUG” here?
The binding signal was 6.18 log2 enrichment (interaction score).

“GGCUAGAACUAGUGGAUCCCCCGGCGCCCGGCGGCUCGAGCCCGGGUAAGUGUAAAUGGUCUGCAUGCCGCCGGGCGCCAUGCCUGCAGGUCGACUCUAGAAAACAUG” was tested. Which binding signal (PUM1 PUF domain R1-CWR) did it give?
The binding signal was 1.23 log2 enrichment (interaction score).

With “GGCUAGAACUAGUGGAUCCCCCGGCGCCCGGCGGCUCGAGCCCGGGUAAGUCUAAAUAGUCUGCAUGCCGCCGGGCGCCAUGCCUGCAGGUCGACUCUAGAAAACAUG” as the sequence, how does the binding signal (PUM1 PUF domain R7-RRA) read?
The binding signal was 5.23 log2 enrichment (interaction score).

“GGCUAGAACUAGUGGAUCCCCCGGCGCCCGGCGGCUCGAGCCCGGGUAAGUGUAAUUAGUCUGCAUGCCGCCGGGCGCCAUGCCUGCAGGUCGACUCUAGAAAACAUG” was tested. Which binding signal (PUM1 PUF domain R3-RRR) did it give?
The binding signal was 3.73 log2 enrichment (interaction score).

How did the binding signal (PUM1 PUF domain R8-HYP) turn out when “GGCUAGAACUAGUGGAUCCCCCGGCGCCCGGCGGCUCGAGCCCGGGUAAGCGUAAAUAGUCUGCAUGCCGCCGGGCGCCAUGCCUGCAGGUCGACUCUAGAAAACAUG” was run?
The binding signal was 5.46 log2 enrichment (interaction score).

With “GGCUAGAACUAGUGGAUCCCCCGGCGCCCGGCGGCUCGAGCCCGGGUAAGGGUAAAUAGUCUGCAUGCCGCCGGGCGCCAUGCCUGCAGGUCGACUCUAGAAAACAUG” as the sequence, how does the binding signal (PUM1 PUF domain R8-HYP) read?
The binding signal was 2.77 log2 enrichment (interaction score).
